About 290 (24%) of roughly 1,200 compounds were called active. Another 3% or so got no clear call; they are omitted. Not all results are given here. Results with a measured potency or affinity are listed apart. Unmarked numbers belong to inactive results.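 How the source made its calls: active means compounds lowering cell viability signal with fitted half-maximal concentration at most ten times their highest tested concentration; inconclusive means flat fit with 30 to 70% signal loss, or poor fit; inactive means the rest.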

The nature of this test: HEK293T cell viability reduction, dose response, cytotoxicity control for LMP1 NF-kB inhibitor project, CellTiter-Glo luminescence, cherry-picks (AID 504861). Conditions: CellTiter-Glo ATP luminescence, 48 h; series mostly up to 26 µM; activity change, negative = cytotoxicity: at the top concentration. On the technique in general: ATP-based viability assays read luminescence as a measure of living cells.
As for `O=S(=O)(N/N=C/c1ccccc1F)c1ccccc1`, the “activity change, negative = cytotoxicity” value was 10.4%.

For the compound `Cc1cc(N2CCOCC2)c2c(N)c(Br)cc(C)c2n1`, the “activity change, negative = cytotoxicity” value is -2.56%.

For `C=CCn1c(=O)/c(=C/c2ccc(Cl)cc2)s/c1=C(\C#N)c1nnc2n1CCCCC2`, the “activity change, negative = cytotoxicity” value was 4.2%.

`NC(=O)CC(NC(=O)c1ccccc1)c1ccc(NC2CCN(Cc3ccccc3)CC2)c([N+](=O)[O-])c1` (stereo not drawn): the “activity change, negative = cytotoxicity” value is -1.78%.

With `C=CCN1CCN(C(CC(C)C)c2nnnn2CCOC)CC1` (stereo not drawn), the “activity change, negative = cytotoxicity” value was 10.7%.

As for `CCC(C)(C)NC(=O)C(c1ccc(F)cc1)N(CCOC)C(=O)CCC(=O)Nc1nccs1` (stereo not drawn), the “activity change, negative = cytotoxicity” value was -8.1%.

`O=C(CCS(=O)(=O)c1ccccc1)Nc1nccs1`: the “activity change, negative = cytotoxicity” value is 4.41%.

With `CCC(=O)OC1c2ccccc2C(=O)N1Cc1ccccc1` (stereo not drawn), the “activity change, negative = cytotoxicity” value is 3.57%.

`COc1ccc(S(=O)(=O)N2CCN(CC(=O)Nc3cc(OC)cc(OC)c3)CC2)cc1`: the “activity change, negative = cytotoxicity” value is 9.62%.

As for `COC(=O)C1=C(C(=O)c2ccccc2)C(c2ccccc2)n2nnnc2N1` (stereo not drawn), the “activity change, negative = cytotoxicity” value is 5.26%.

As for `O=C(CN1C(=O)CCOc2ccccc21)Nc1ccc(Cl)c(S(=O)(=O)N2CCOCC2)c1`, the “activity change, negative = cytotoxicity” value is -1.24%.

Consider `CCCCCCCCOC(=O)/C=C/c1c(C)[nH]c(=O)[nH]c1=O`, for which the “activity change, negative = cytotoxicity” value is 4.83%.

In the case of `Cc1c(NC(=O)c2cc(-c3cccs3)nc3ccccc23)c(=O)n(-c2ccccc2)n1C`, the “activity change, negative = cytotoxicity” value was -9.52%.

Regarding `Cn1cccc1/C=C1\CC(C(C)(C)C)C/C(=C\c2cccn2C)C1=O` (stereo not drawn), the “activity change, negative = cytotoxicity” value was 5.18%.

Regarding `O=C(c1ccc(COc2ccccc2Cl)o1)N1CCCC1`, the “activity change, negative = cytotoxicity” value was 3.19%.

Regarding `COC(=O)CN(c1ccccc1F)S(=O)(=O)c1ccc(C)cc1`, the “activity change, negative = cytotoxicity” value is 1.16%.

Consider `CCCCCCNC(=O)O[C@]12C[C@@H](C(=O)OC)[C@@H](C(=O)OC)C[C@@]1(O)CN(S(=O)(=O)c1ccc(C)cc1)C2`, for which the “activity change, negative = cytotoxicity” value was 3.74%.

`COc1ccc(-c2[nH]ncc2-c2ccc3c(c2)OCCO3)c(O)c1`: the “activity change, negative = cytotoxicity” value was 5.3%.

`N#CC1=C(N)OC2=C(C(=O)CCC2)C12C(=O)N1CCCc3cccc2c31` (stereo not drawn): the “activity change, negative = cytotoxicity” value was 18.7%.

On to `COC(CNC(=O)c1ccc(N2CCC3(CC2)OCCO3)c([N+](=O)[O-])c1)OC`, for which the “activity change, negative = cytotoxicity” value is 21.8%.

In the case of `COc1ccc(C)cc1S(=O)(=O)N(CC(=O)Nc1cc([N+](=O)[O-])ccc1C)c1ccc(C)c(C)c1`, the “activity change, negative = cytotoxicity” value was 14.1%.

In the case of `Cc1cc(C(=O)COC(=O)c2cccc(NS(C)(=O)=O)c2)c(C)n1CC1CCCO1` (stereo not drawn), the “activity change, negative = cytotoxicity” value was -1.07%.

Consider `O=C(O)c1cccc(NC(=O)c2cn(-c3ccccc3)nc2-c2ccc(F)cc2)c1`, for which the “activity change, negative = cytotoxicity” value was -2.08%.

For `Cc1ccc(C(=O)Nc2ncc3c(Cl)cccc3n2)cc1`, the “activity change, negative = cytotoxicity” value is -4.06%.

Consider `CCn1c(CCNC(=O)c2ccc(OC)cc2)nnc1SCc1ccc(Cl)cc1Cl`, for which the “activity change, negative = cytotoxicity” value is -1.26%.

On to `CC(C)(C)c1ccc(-c2noc(CCC(N)=O)n2)cc1`, for which the “activity change, negative = cytotoxicity” value was 4.9%.

Turning to `CCOC(=O)c1cn2nc(N3CCCC3)ccc2n1`, the “activity change, negative = cytotoxicity” value is -3.72%.

For `Cc1ccc(NC(=S)NCc2cccs2)cc1`, the “activity change, negative = cytotoxicity” value was 6.68%.

In the case of `O=C(Nc1cccc(Cl)c1)Nc1cccc(C(=O)O)c1`, the “activity change, negative = cytotoxicity” value was 4.19%.

As to `Cc1ccc(NC(=O)C(=O)Nc2ccccn2)cc1`, the “activity change, negative = cytotoxicity” value was -1.38%.

Regarding `S=C(NN=C1C2CC3CC(C2)CC1C3)Nc1ccccc1`, the “activity change, negative = cytotoxicity” value was 7.44%.

Regarding `CNC1(C)[C@H]2CC[C@H](C2)C1(C)C` (stereo partly drawn), the “activity change, negative = cytotoxicity” value was -0.979%.

Regarding `CC(=O)c1cccc(NC(=O)Nc2ccc(C(=O)N3CCOCC3)cc2)c1`, the “activity change, negative = cytotoxicity” value is -7.4%.

As for `CCCCCc1ccc(-c2ccc(/C=C/C(=O)O)cc2)nc1`, the “activity change, negative = cytotoxicity” value was -2.31%.

On to `COc1ccc(-c2nc(C)ncc2-c2ccccc2)c(O)c1`, for which the “activity change, negative = cytotoxicity” value was -3.21%.

As to `Cc1ccc(N(Cc2cc3ccccc3[nH]c2=O)C(=O)c2ccco2)c(C)c1`, the “activity change, negative = cytotoxicity” value was 7.35%.

For the compound `O=C(O)c1cccc(Nc2ccnc(Nc3cccc(C(=O)O)c3)n2)c1`, the “activity change, negative = cytotoxicity” value is -5.64%.

For the compound `CCN(C(=O)CSc1nnc(Nc2cccc(C)c2C)s1)C1CCS(=O)(=O)C1` (stereo not drawn), the “activity change, negative = cytotoxicity” value was 15.3%.

Turning to `COc1ccc(-c2nc(CN3CCC(C(=O)N4CCOCC4)CC3)c(C)o2)cc1C`, the “activity change, negative = cytotoxicity” value was -0.49%.

Consider `Cc1cc(C)c2sc(NC(=O)C3CC3)nc2c1`, for which the “activity change, negative = cytotoxicity” value is 4.24%.

Regarding `CCOC(=O)Oc1c(OC)cc(C(=O)O[C@@H]2C[C@@H]3CN4CCc5c([nH]c6cc(OC)ccc56)[C@H]4C[C@@H]3[C@H](C(=O)OC)[C@H]2OC)cc1OC`, the “activity change, negative = cytotoxicity” value was -5.9%.

As for `Nc1ccn([C@@H]2O[C@H](CO)[C@@H](O)[C@@H]2O)c(=O)n1`, the “activity change, negative = cytotoxicity” value was 0.472%.

For the compound `Cc1cc(N2CCCC2=O)cc(C)c1S(=O)(=O)Nc1c(C)nn(C)c1C`, the “activity change, negative = cytotoxicity” value is 1.46%.

On to `Cn1cccc1-c1cc(C(=O)N2CCc3c([nH]c4ccccc34)C2c2ccccn2)[nH]n1` (stereo not drawn), for which the “activity change, negative = cytotoxicity” value was -10.6%.

On to `COc1ccc(-c2oc3ncnc(NCCN4CCOCC4)c3c2-c2ccc(OC)cc2)cc1`, for which the “activity change, negative = cytotoxicity” value was 2.98%.

On to `CSc1nc(C)nc2c1c(=O)n(C)c(=O)n2C`, for which the “activity change, negative = cytotoxicity” value was 8.38%.

For the compound `Cc1ccc(/C=C/c2nc3ccccc3s2)s1`, the “activity change, negative = cytotoxicity” value is -11.8%.

Consider `Cn1cc(CC(=O)NCCCN2CCCC2)c2ccccc21`, for which the “activity change, negative = cytotoxicity” value is 3.13%.

For the compound `CCc1cc(Cl)c(OC)c(C(=O)NC[C@@H]2CCCN2CC)c1O`, the “activity change, negative = cytotoxicity” value is -6.38%.

Consider `c1ccc2c3c([nH]c2c1)C(C1CCCCC1)N(Cc1ncc[nH]1)CC3` (stereo not drawn), for which the “activity change, negative = cytotoxicity” value was 1.16%.

`Cc1ccc(C(=O)Nc2sc(Cc3ccc4c(c3)OCO4)c(C)c2C(N)=O)cc1`: the “activity change, negative = cytotoxicity” value was 6.6%.

As for `O=C(Nc1ccc(N2CCOCC2)cc1)c1cnccn1`, the “activity change, negative = cytotoxicity” value was 1.13%.

`Cn1ncc(Cl)c1C(=O)NC1CCCC1`: the “activity change, negative = cytotoxicity” value was 7.6%.

Consider `CCN(CC)c1ccc(NC(=O)c2cccc(F)c2)c(C)c1`, for which the “activity change, negative = cytotoxicity” value is 1.9%.

With `COc1ccccc1N1CCN(CCCNC(=O)C2CCCN(c3ncnc4c3nc3n4CCCCC3)C2)CC1` (stereo not drawn), the “activity change, negative = cytotoxicity” value is -8.21%.

On to `CNC(=O)c1[nH]cnc1C(=O)N[C@@H](CCCCNC(=O)OC(C)(C)C)C(=O)OC(C)(C)C`, for which the “activity change, negative = cytotoxicity” value was 1.6%.

For `CCOC(=O)c1c(-n2cccc2)sc2c1CCCC2=O`, the “activity change, negative = cytotoxicity” value is 7.85%.

As to `Cc1ccccc1C(=O)c1c[nH]c(C(=O)NCc2ccco2)c1`, the “activity change, negative = cytotoxicity” value was 12.1%.

For `O=c1c2cnn(-c3ccccc3)c2nc(-c2cccs2)n1-c1ccc(Cl)cc1`, the “activity change, negative = cytotoxicity” value was -3.75%.

On to `Cc1ccc(OCC(=O)NNC(=S)NC(=O)C2CCCCC2)c(C)c1`, for which the “activity change, negative = cytotoxicity” value is -1.86%.

For the compound `N#Cc1c(NC(=O)CCCC(=O)O)sc2c1CCCCC2`, the “activity change, negative = cytotoxicity” value is 7.69%.

In the case of `COC(=O)CCNc1ccc2c(c1)OCCO2`, the “activity change, negative = cytotoxicity” value was -7.17%.

`COc1ccc(C(=O)OCC(=O)c2c[nH]c3ccccc23)cc1OC`: the “activity change, negative = cytotoxicity” value is 0.68%.

As to `Clc1ccc(-c2nnc(NC3=NCCCCC3)o2)cc1`, the “activity change, negative = cytotoxicity” value was -3.14%.

Regarding `O=C(O)c1ccc(-n2cncn2)c([N+](=O)[O-])c1`, the “activity change, negative = cytotoxicity” value is 0.957%.

Turning to `CN(C)c1ccnc2sc(C(N)=O)c(N)c12`, the “activity change, negative = cytotoxicity” value was 2.86%.

On to `Cc1ccc(CNC(=O)C2CCN(S(=O)(=O)c3c(C)noc3/C=C/c3ccco3)CC2)cc1`, for which the “activity change, negative = cytotoxicity” value was 2.54%.

Consider `Cc1nc(N)nc(SCc2ccc([N+](=O)[O-])cc2)c1N`, for which the “activity change, negative = cytotoxicity” value is 11.7%.

The values above are taken from PubChem BioAssay AID504861 (Broad Institute, 2011).
